Hits are enriched below; roughly 2.9% of the tested compounds scored in any of these assays.
MEKK2 WT-MEK5: raises or lowers MEK5 binding to wildtype human MEKK2 PB1 domain | Q9Y2U5 | binding response (% of control), % at 10 µM | AID 1531 | bead flow cytometry, Alexa488-MEK5 binding to MEKK2 WT; actives lie on both sides | 290,000 compounds, 1.1% hits; in the data active = binding response below about 67% or above about 130%
CRFR2-BP ag: CRF-BP/CRF-R2 complex agonism; activation, % at 13.2 µM; AID 588473; HEK293 CRF-R2/CRF-BP, calcium dye fluorescence (FLIPR); percent of saturating CRF peptide response; 350,000 compounds, 0.46% hits;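 active = activation of at least 50%, plus an integration ratio under a set limit after plate pattern correction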;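 also: plate controls were neutral control wells without compound for no effect and CRF at EC100 for full effect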
MEKK2mut PB1 HTS: signal of MEK5 binding to mutant human MEKK2 PB1 domain; bead flow cytometry, Alexa488-MEK5 binding to MEKK2 mutant; percent response, % at 10 µM; 290,000 compounds, 0.35% hits; in the data active = percent response above about 24%, passing the limit was not always enough
MEKK3 PB1 HTS: modulators (inhibitors or enhancers) of MEK5 binding to human MEKK3 PB1 domain. AID 1529. 290,000 compounds, 1.4% hits. Q99759. bead-based flow cytometry, Alexa488-MEK5 binding to MEKK3; actives lie on both sides; 0 = blocked by unlabeled MEK5, 100 = vehicle. binding response (% of control), % at 10 µM;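 active = binding response more than 3 SD above or below the average of its plate-row segment, actives on both sides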;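 also: Alexa488 bead fluorescence after subtracting the streptavidin-only scavenger bead signal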
CRFBP-R2 block: blocks CRF-induced signaling of the CRF-BP/CRF-R2 complex; HEK293 CRF-R2/CRF-BP, CRF-induced calcium fluorescence; inhibition, % at 11.8 µM; 350,000 compounds, 0.59% hits; AID 588475;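 active = inhibition of the ligand-induced calcium signal above about 50% at the single tested concentration, limit read from the data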
ABCB6 inh 2: human ABCB6 transporter inhibition. fluorescence ratio to DMSO, % at 10 µM. K562-ABCB6 porphyrin accumulation, flow cytometry, 1 h; active compounds read low. Q9NP58. 360,000 compounds, 0.19% hits;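 active = fluorescence ratio to DMSO below 75%, the collection mean minus 3 SD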;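 also: signal is porphyrin accumulated inside mitochondria; 100% equals median channel fluorescence of DMSO control wells; lower ratio means ABCB6 inhibition with less porphyrin fluorescence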
Target sequence (Q9NP58 whole entry, looked up): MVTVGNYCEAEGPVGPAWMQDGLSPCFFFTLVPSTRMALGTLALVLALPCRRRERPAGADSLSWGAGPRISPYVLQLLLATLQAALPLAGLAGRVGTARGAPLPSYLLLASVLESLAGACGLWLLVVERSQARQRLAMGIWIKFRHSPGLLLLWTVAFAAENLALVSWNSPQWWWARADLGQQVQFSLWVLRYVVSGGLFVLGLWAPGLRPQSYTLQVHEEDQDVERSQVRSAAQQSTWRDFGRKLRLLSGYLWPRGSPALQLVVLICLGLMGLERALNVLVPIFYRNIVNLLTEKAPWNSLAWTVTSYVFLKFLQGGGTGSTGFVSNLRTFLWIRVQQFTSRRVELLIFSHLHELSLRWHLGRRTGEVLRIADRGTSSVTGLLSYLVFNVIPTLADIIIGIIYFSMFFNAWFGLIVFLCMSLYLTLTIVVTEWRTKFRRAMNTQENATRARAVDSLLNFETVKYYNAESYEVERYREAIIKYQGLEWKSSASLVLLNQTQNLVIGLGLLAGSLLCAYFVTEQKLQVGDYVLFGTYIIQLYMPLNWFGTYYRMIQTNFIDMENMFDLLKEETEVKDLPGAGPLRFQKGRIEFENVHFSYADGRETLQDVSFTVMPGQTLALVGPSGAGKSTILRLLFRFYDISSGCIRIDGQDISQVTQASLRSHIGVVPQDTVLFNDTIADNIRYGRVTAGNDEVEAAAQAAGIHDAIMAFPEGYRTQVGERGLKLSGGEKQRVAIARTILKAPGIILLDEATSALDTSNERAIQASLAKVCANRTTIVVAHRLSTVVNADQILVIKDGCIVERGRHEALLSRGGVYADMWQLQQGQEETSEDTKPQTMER
An asterisk follows results filed as active; [ ] = dose if it differs, or a comment.

What do the screens show for `O=C(CN1CCN(C(=O)c2ccco2)CC1)Nc1c2c(nc3c1CCC3)CCCC2`?
MEKK2 WT-MEK5: 109.0; CRFR2-BP ag: 1.9; MEKK2mut PB1 HTS: 10.0; MEKK3 PB1 HTS: 107.0; CRFBP-R2 block: 71.7*; ABCB6 inh 2: 86.0

What do the screens show for `Cc1cc([N+](=O)[O-])c2ccccc2c1NS(=O)(=O)c1ccccc1`?
CRFR2-BP ag: -0.7; CRFBP-R2 block: 118.5*; ABCB6 inh 2: 91.0

How did CCN1CCN(C(=O)C(C)Sc2nnc3nc(C)cc(C)n23)CC1 (stereo not drawn) do in these assays?
CRFR2-BP ag: -1.3; CRFBP-R2 block: -1.4; ABCB6 inh 2: 96.0

What do the screens show for `CN(C)c1ncnc2c1NC1=C(S2)C(=NCCCC(=O)O)CC(C)(C)C1`?
MEKK2 WT-MEK5: 102.0; CRFR2-BP ag: 3.8; MEKK2mut PB1 HTS: 5.0; MEKK3 PB1 HTS: 101.0; CRFBP-R2 block: 51.9*; ABCB6 inh 2: 100.0

Results for Cc1cccc(C(=O)N(Cc2nc3ccccc3c(=O)[nH]2)C2CCCC2)c1 ?
MEKK2 WT-MEK5: 89.0; CRFR2-BP ag: 1.7; MEKK2mut PB1 HTS: -11.0; MEKK3 PB1 HTS: 100.0; CRFBP-R2 block: -25.5; ABCB6 inh 2: 181.0

What do the screens show for `C=C(C)COc1ccc(-c2[nH]ncc2Oc2ccc(OC)cc2)c(O)c1`?
MEKK2 WT-MEK5: 102.0; CRFR2-BP ag: 3.7; MEKK2mut PB1 HTS: 5.0; MEKK3 PB1 HTS: 105.0; CRFBP-R2 block: 39.5; ABCB6 inh 2: 91.0

Results for O=[N+]([O-])c1ccc(NC(=S)NCc2ccc(F)cc2)cc1 ?
MEKK2 WT-MEK5: 112.0; CRFR2-BP ag: 8.1; MEKK2mut PB1 HTS: 1.0; MEKK3 PB1 HTS: 107.0; CRFBP-R2 block: 67.5*; ABCB6 inh 2: 96.0

How did CCOc1ccccc1N(C)S(=O)(=O)c1ccc2c(c1)N(C(C)=O)CCO2 do in these assays?
MEKK2 WT-MEK5: 104.0; CRFR2-BP ag: -0.8; MEKK2mut PB1 HTS: 7.0; MEKK3 PB1 HTS: 103.0; CRFBP-R2 block: -1.1; ABCB6 inh 2: 95.0

Results for COc1ccc(N(C)C(=O)CN(C)S(=O)(=O)c2ccc3c(c2)c(=O)n(C)c(=O)n3C)c(OC)c1 ?
MEKK2 WT-MEK5: 99.0; CRFR2-BP ag: -0.9; MEKK2mut PB1 HTS: 0.0; MEKK3 PB1 HTS: 102.0; CRFBP-R2 block: 6.0; ABCB6 inh 2: 98.0

How did COc1ccc(C(OCC(O)CNCCc2ccccc2)c2ccc(OC)cc2)cc1 (stereo not drawn) do in these assays?
MEKK2 WT-MEK5: 151.0*; CRFR2-BP ag: 5.7; MEKK2mut PB1 HTS: 6.0; MEKK3 PB1 HTS: 99.0; CRFBP-R2 block: -12.5; ABCB6 inh 2: 96.0

Results for CSC1=NSC2=NC(=O)/C(=C\c3cccs3)C(=N)N12 ?
MEKK2 WT-MEK5: 101.0; CRFR2-BP ag: 0.3; MEKK2mut PB1 HTS: -2.0; MEKK3 PB1 HTS: 107.0; CRFBP-R2 block: 19.6; ABCB6 inh 2: 100.0

What do the screens show for `O=C(NNc1ncnc2c1cnn2-c1ccc(F)cc1)c1ccco1`?
MEKK2 WT-MEK5: 100.0; CRFR2-BP ag: -1.6; MEKK2mut PB1 HTS: 4.0; MEKK3 PB1 HTS: 99.0; CRFBP-R2 block: 68.0*; ABCB6 inh 2: 103.0

How did CC(=O)Nc1ccc2nc3ccccc3nc2c1 do in these assays?
MEKK2 WT-MEK5: 93.0; CRFR2-BP ag: 11.3; MEKK2mut PB1 HTS: -5.0; MEKK3 PB1 HTS: 96.0; CRFBP-R2 block: 83.7*; ABCB6 inh 2: 98.0

What do the screens show for `CCOC1=C/C(=C/c2c(N)n3nc(-c4ccccc4)sc3nc2=O)C=CC1=O`?
MEKK2 WT-MEK5: 105.0; CRFR2-BP ag: 72.9*; MEKK2mut PB1 HTS: 0.0; MEKK3 PB1 HTS: 115.0; CRFBP-R2 block: -134.2; ABCB6 inh 2: 103.0

How did Cc1nc2nc(SCC(=O)N3CCOCC3)nn2c(C)c1Cc1c(F)cccc1Cl do in these assays?
MEKK2 WT-MEK5: 2.0*[inhibitor]; CRFR2-BP ag: -1.9; MEKK2mut PB1 HTS: -15.0; MEKK3 PB1 HTS: 2.0*[inhibitor]; CRFBP-R2 block: 8.1; ABCB6 inh 2: 100.0

How did Cc1ccccc1Nc1nc(N)nc(COC(=O)c2cccc(S(=O)(=O)N(C)c3ccccc3)c2)n1 do in these assays?
MEKK2 WT-MEK5: 87.0; CRFR2-BP ag: -3.7; MEKK2mut PB1 HTS: 0.0; MEKK3 PB1 HTS: 94.0; CRFBP-R2 block: 51.0*; ABCB6 inh 2: 94.0

How did O=C(O)CCCN1C(=O)/C(=C/c2ccc(-c3nc4ccccc4s3)o2)SC1=S do in these assays?
CRFR2-BP ag: -1.2; CRFBP-R2 block: -1.3; ABCB6 inh 2: 63.0*

What do the screens show for `Cc1cccc(-n2c(C)cc(C=C3C(=O)c4ccccc4C3=O)c2C)c1`?
CRFR2-BP ag: 51.2*; CRFBP-R2 block: -12.9; ABCB6 inh 2: 96.0

Results for CCN(CC)CCNC(=O)c1ccc(NC(=O)c2ccc(C(=O)c3ccccc3)cc2)cc1 ?
CRFR2-BP ag: 0.5; CRFBP-R2 block: -3.5; ABCB6 inh 2: 90.0

How did O=C1CSC(=S)N1c1cccnc1 do in these assays?
MEKK2 WT-MEK5: 89.0; CRFR2-BP ag: 0.9; MEKK2mut PB1 HTS: -10.0; MEKK3 PB1 HTS: 86.0; CRFBP-R2 block: 12.0; ABCB6 inh 2: 102.0

Results for O=C(NC1CCCCC1)c1cc(S(=O)(=O)N2CCOCC2)c(Cl)cc1Cl ?
MEKK2 WT-MEK5: 99.0; CRFR2-BP ag: -2.3; MEKK2mut PB1 HTS: -4.0; MEKK3 PB1 HTS: 102.0; CRFBP-R2 block: 6.3; ABCB6 inh 2: 92.0

Results for CCOC(=O)c1cc2c(=O)c3cc(C)ccc3oc2nc1C ?
MEKK2 WT-MEK5: 98.0; CRFR2-BP ag: -1.0; MEKK2mut PB1 HTS: 2.0; MEKK3 PB1 HTS: 99.0; CRFBP-R2 block: 66.9*; ABCB6 inh 2: 95.0

How did Nc1ccc2c(c1)Cc1cc([N+](=O)[O-])ccc1-2 do in these assays?
MEKK2 WT-MEK5: 95.0; CRFR2-BP ag: 110.9*; MEKK2mut PB1 HTS: 2.0; MEKK3 PB1 HTS: 99.0; CRFBP-R2 block: -116.5; ABCB6 inh 2: 123.0

Results for Oc1ccccc1CN1CCN(C(O)(c2ccccc2)c2ccccc2)CC1 ?
MEKK2 WT-MEK5: 111.0; CRFR2-BP ag: 0.9; MEKK2mut PB1 HTS: 7.0; MEKK3 PB1 HTS: 104.0; CRFBP-R2 block: -14.3; ABCB6 inh 2: 100.0

What do the screens show for `O=C(C1CCCCC1)N1CCN(S(=O)(=O)c2cccc([N+](=O)[O-])c2)CC1`?
MEKK2 WT-MEK5: 99.0; CRFR2-BP ag: -1.1; MEKK2mut PB1 HTS: 0.0; MEKK3 PB1 HTS: 95.0; CRFBP-R2 block: 11.7; ABCB6 inh 2: 106.0

Results for Cc1ccc(Oc2ccccc2/C=C2\SC(=O)N(C)C2=O)cc1 ?
MEKK2 WT-MEK5: 96.0; CRFR2-BP ag: 7.0; MEKK2mut PB1 HTS: -5.0; MEKK3 PB1 HTS: 98.0; CRFBP-R2 block: 18.4; ABCB6 inh 2: 74.0*
